miR-21 act: qHTS Assay for Modulators of miRNAs and/orActivators of miR-21; 340,000 tested, under 10 active; HeLa miR-21 FLuc reporter, luciferase, 48 h; Potency, µM (titrated, usually from 38.3 µM), actives largely listed as activators;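 note: miR-21 action dims this reporter so a rising signal means less miR-21 action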
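Compounds were titrated across several concentrations (up to approximately 40 uM) and incubated 48 hours with HeLa miR-21-FLuc reporter cells (miR-21 target sequence downstream of FLuc, endogenous miR-21). Readout was firefly luciferase luminescence after lytic detection reagent.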
TDP1 cell CPT: qHTS for Inhibitors of human tyrosyl-DNA phosphodiesterase 1 (TDP1): qHTS in cells in presence of CPT; Potency, µM (highest dose often 46.2 µM), hits mostly inhibitors; 12% of 420,000 active; chicken DT40 Tdp1-/-;hTDP1 cells + 20 nM CPT, ATP luminescence, 48 h; note: nearly all actives have a fitted effect of over 55% in size
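Chicken DT40 Tdp1-/- cells complemented with human TDP1, 400 cells/well, exposed to compounds plus 20 nM camptothecin for at least 48 h at 37 C; viability read as ATP content by CellTiter-Glo luminescence.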
TDP1 cell noCPT: qHTS for Inhibitors of human tyrosyl-DNA phosphodiesterase 1 (TDP1): qHTS in cells in absence of CPT; DT40 Tdp1-/- hTDP1 cells, no CPT, ATP luminescence, 48 h; Potency, µM (titrated, usually from 46.2 µM), actives largely listed as inhibitors; 15% of 420,000 active; AID 686978, 2013; note: nearly all actives have a fitted effect of over 55% in size
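Readout: luminescence from CellTiter-Glo after 30 min in the dark at RT. Cells: DT40 Tdp1-/- with stable hTDP1, 400/well. Exposure: compounds alone, ≥48 hr, 37 °C.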
uPA generation: qHTS for Inhibitors of Cell Surface uPA Generation; cell surface uPA generation assay, qHTS; Potency, µM (top dose mostly 38.3 µM), usual class: inhibitors; 0.31% of 330,000 active; AID 540303, 2011; active = well fitted inhibition curve with a large enough effect; inconclusive = small, poorly fitted or top-dose-only effect; inactive = no such curve, though single readings can be large or run the other way; tested in mouse RAW 264.7 cells; note: nearly all actives have a fitted effect of over 55% in size
TDP1 inh: qHTS Assay for Inhibitors of Tyrosyl-DNA Phosphodiesterase (TDP1); recombinant TDP1, AlphaScreen DNA substrate cleavage; Tyrosyl-DNA phosphodiesterase 1 (Homo sapiens), Q9NUW8; AID 485290, 2010; 0.28% of 350,000 active; Potency, µM (highest dose often 130 µM), hits mostly inhibitors; note: nearly all actives have a fitted effect of over 40% in size
Target sequence (Q9NUW8 whole entry, looked up): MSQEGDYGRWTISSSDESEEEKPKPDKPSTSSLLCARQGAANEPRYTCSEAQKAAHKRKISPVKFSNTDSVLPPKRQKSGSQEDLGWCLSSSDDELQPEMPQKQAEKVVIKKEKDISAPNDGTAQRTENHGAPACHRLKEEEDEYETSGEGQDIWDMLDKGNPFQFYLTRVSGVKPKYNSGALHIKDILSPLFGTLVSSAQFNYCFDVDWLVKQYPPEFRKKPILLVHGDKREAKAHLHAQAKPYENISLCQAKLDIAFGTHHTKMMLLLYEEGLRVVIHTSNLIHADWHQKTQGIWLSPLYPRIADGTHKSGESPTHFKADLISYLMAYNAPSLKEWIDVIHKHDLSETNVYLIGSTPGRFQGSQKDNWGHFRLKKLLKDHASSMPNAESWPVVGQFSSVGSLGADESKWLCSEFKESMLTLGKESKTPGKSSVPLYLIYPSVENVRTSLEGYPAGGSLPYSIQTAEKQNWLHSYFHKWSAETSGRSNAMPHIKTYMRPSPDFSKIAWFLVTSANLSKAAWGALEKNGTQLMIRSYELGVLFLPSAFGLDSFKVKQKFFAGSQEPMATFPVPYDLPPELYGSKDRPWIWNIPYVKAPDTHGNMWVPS
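Enzyme-compound mixtures sat 15 min at room temperature, followed by a 5 min reaction with 15 nM final substrate and 10 min with AlphaScreen beads. Recombinant human Tdp1 was used at 1 nM final.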
A number is an active result; i = inactive; ? = inconclusive; nt = not tested or not shown. Hits are enriched below; roughly 16% of the tested compounds scored in any of these assays. Unless noted, calls come from the whole dose curve; as a rule, active = well fitted curve in the direction sought with a large enough effect; inconclusive = small, poorly fitted or top-dose-only effect, or another doubt; inactive = no such curve, though single readings can be large; an effect the other way counts as inactive or inconclusive.

SMILES	miR-21 act	TDP1 cell CPT	TDP1 cell noCPT	uPA generation	TDP1 inh
CCCc1ccc(S(=O)(=O)Nc2ccc(C)c(NS(C)(=O)=O)c2)cc1	i	i	?	i	nt
Oc1ccccc1N=Nc1nc(-c2ccccc2)c(-c2ccccc2)[nH]1	i	2.59µM	2.91µM	i	i
c1ccc(CN2CCN(c3nc(NCc4ccco4)c4ccccc4n3)CC2)cc1	i	?	23µM	i	i
Cc1cccc(NC(=O)CSCC(=O)Nc2sccc2C#N)c1	nt	i	i	i	i
CC(Oc1cccc(Cl)c1)C(=O)N(C)CC(=O)Nc1ccc(N2CCOCC2)cc1 (configuration not stated)	nt	13µM	16µM	i	i
CCOC(=O)C1CCCN(Cc2nc(N)nc(Nc3ccc(OC)cc3)n2)C1 (configuration not stated)	i	29.1µM	?	i	i
CCC(=O)N1CCc2cc(S(=O)(=O)CCC(=O)N3CCN(c4ccc(C(C)=O)cc4)CC3)ccc21	i	18µM	7.3µM	i	i
N#Cc1c(N2CCN(C(=O)c3ccco3)CC2)nc(-c2ccccc2)c2c1CCCC2	i	26µM	?	?	i
O=C(NC1CC1)c1cc2cc3ccccc3nc2s1	i	23µM	?	i	i
Cc1ccc(CCNC(=O)CN2C(=O)COc3ccc(S(=O)(=O)N4CCCC4)cc32)cc1	i	i	?	nt	i
O=C(Nc1ccccc1-c1ccccc1)C(=O)Nc1ccccc1-c1ccccc1	i	nt	nt	nt	nt
COc1ccc(Oc2cccc(Cl)c2CNC(=O)CCCC(=O)O)cc1	i	i	i	i	i
N#Cc1ccncc1Sc1ccc(Cl)cc1	i	i	i	i	nt
CCN(CC)C(=O)c1ccc2nc([C@H]3C[C@H](O)[C@@H](CO)O3)[nH]c2c1	nt	i	i	nt	nt
O=c1c(-c2ccc(Cl)cc2)coc2c(CN3CCCCC3)c(O)ccc12	i	i	i	i	i
O=C1COc2ccc(-c3csc(NCCc4ccccc4)n3)cc2N1	i	16µM	3.7µM	i	i
Cc1c(C(=O)OCC(=O)N2CC(=O)Nc3ccccc32)oc2ccccc12	i	i	i	i	i
N#Cc1nc(N2CCCC2)nc(N2CCCC2)n1	i	13µM	14µM	i	i
O=C(CNC(=O)c1cccnc1)c1ccc(F)cc1	nt	i	i	nt	nt
CCCn1c2ccccc2c2cnn(CC(=O)NC3CCCCC3C)c(=O)c21 (configuration not stated)	i	?	18.4µM	i	i
O=S(=O)(NC1Cc2ccccc2C1)c1ccccc1	i	i	i	i	nt
O=C(NCCC1=CCCCC1)c1cnccn1	i	i	i	i	i
CCCC1=Nc2cc(C(=O)NCCCOC(C)C)ccc2Sc2ccccc21	i	4.61µM	4.11µM	i	i
COc1ccc(-c2cc(C(=O)NCC3CCCO3)c3ccccc3n2)c(OC)c1 (configuration not stated)	i	?	?	i	i
O=C(CN1C(=O)NC2(CCCCCCC2)C1=O)Nc1ccc(OC(F)F)cc1	nt	23.1µM	18.4µM	i	i
SMILES	miR-21 act	TDP1 cell CPT	TDP1 cell noCPT	uPA generation	TDP1 inh
CC(=O)N1CCN(c2c(F)c(F)c(C(F)(F)F)c(F)c2F)CC1	i	?	15µM	nt	i
CCc1ccc(C(=O)COC(=O)c2ccc(-c3nnc(-c4ccccc4)o3)cc2)cc1	i	i	i	i	i
CN(C(=O)c1ccc(=O)[nH]c1)C1(C(=O)NC2CCCCC2)CCCCC1	i	i	i	i	i
Cn1cc(S(=O)(=O)N2CCCC2)cc1C(=O)NCCc1ccccc1	i	?	?	i	nt
O=C(Nc1cccc2ccccc12)N1CC=C(c2ccccc2)CC1	i	?	?	i	i
Cc1ccc(N2CC(C(=O)N3CCC(c4nc5ccccc5[nH]4)CC3)CC2=O)cc1C (configuration not stated)	nt	?	?	i	i
COc1ccc(S(=O)(=O)Nc2ccc3oc4c(c3c2)CCCC4)cc1	i	?	20.6µM	nt	i
CN(C)S(=O)(=O)c1cccc(CSCc2cccc(S(=O)(=O)N(C)C)c2)c1	i	5.8µM	2.59µM	i	nt
COC(=O)C1=C(C)Nc2nnnn2C1c1cccs1 (configuration not stated)	i	i	i	i	i
CN(C(=O)CSc1nc2ccccc2n1CC(=O)N(C)c1ccc(F)cc1)c1ccccc1	i	18µM	21µM	nt	i
COc1ccc(-n2nnnc2C(c2cccc(OC)c2OC)N2CCN(C/C=C/c3ccccc3)CC2)cc1 (configuration not stated)	nt	23µM	18µM	nt	nt
COc1ccc(-n2cc(-c3ccccc3)c3c(Nc4ccc(OC)c(OC)c4)ncnc32)cc1	i	?	?	nt	i
CC(=O)Nc1cccc(C(=O)N2CCN(S(=O)(=O)c3ccc(C4CCCCC4)cc3)CC2)c1	nt	?	23µM	?	nt
CSCCOC(=O)C1=C(C)Nc2ccc(C)cc2S1	i	21µM	16µM	i	i
CCn1c(CN2CCN(c3ccc(OC)cc3)CC2)nc2cc(S(=O)(=O)N(C)C)ccc21	i	21µM	?	i	i
N#CC1(Cc2ccc(Cl)cc2)c2ccccc2C=CN1C(=O)c1ccccc1 (configuration not stated)	i	?	18µM	i	i
Cc1ccc(NC(=O)CN2C(=O)NC3(CCCCCCC3)C2=O)cc1C	nt	9.2µM	?	i	i
COc1ccc(NC(=O)CSc2c(C(C)C)cnc3c2c(=O)n(C)c(=O)n3C)c(OC)c1	i	23µM	23µM	nt	i
CC(C)(C)c1ccc(-n2nc(C(N)=O)c(O)cc2=O)cc1	i	?	?	i	i
COC1=C(Nc2ccccc2)C(=O)c2ccccc2C1=O	i	12µM	12µM	?	i
Cc1ccccc1Cn1c(COc2ccc(Cl)cc2)nc2ccccc21	i	?	13µM	nt	nt
COC(=O)Cc1c(C)nc2nc[nH]n2c1=O	i	i	i	nt	i
c1ccc(CNc2ncnc3c2cnn3-c2ccccc2)cc1	i	5.8µM	4.6µM	i	i
CC(C)NC(=O)C1CCN(C(=O)c2cc3sccc3n2Cc2ccc(Cl)cc2)CC1	?	1.6µM	1.5µM	nt	i
Cc1ccc(S(=O)(=O)Nc2ccc3nc(C)oc3c2)cc1	nt	18µM	10µM	i	nt
